# Experimental data reported in PubChem BioAssay AID2687 (National Center for Advancing Translational Sciences (NCATS), 2010).
# The source made the active and inactive calls.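 How the source made its calls: active means potency half-maximal inhibitory concentration below 100 µM; inconclusive means dose-dependent response but potency above 100 µM; inactive means the rest.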
# Molecular target: Lysine-specific demethylase 4E (Homo sapiens) (UniProt B2RXH2)
# Experiment: AlphaScreen Assay for Inhibitors of Human Jumonji Domain Containing 2E (JMJD2E)
# Details: recombinant JMJD2E, H3K9me3 peptide demethylation
# Excerpt: The fine interplay among methylation states of several lysine residues on the tails of histone proteins is a major determinant of the transcriptional state of the associated DNA coding regions and is commonly referred to as the histone code. Histone lysine demethylases catalyze the removal of methyl groups from methylated lysine sidechains on histones H3 and H4, thus antagonizing the reactions catalyzed by histone lysine methyltransferases. […] In search for novel inhibitors of JMJD2E demethylase, a member of the largest set of histone demethylases belonging to the Fe(II) and 2-oxoglutarate oxygenase (2OG) superfamily, we performed a quantitative high-throughput screen (Inglese 2006). See AID 2147 for details on the primary screen. The assay here is a secondary AlphaScreen screen used to validate follow-up compounds. References: Inglese, J., Auld, D., Jadhav, A., Johnson, R., Simeonov, A., Yasgar, A., Zheng, W. and Austin, C. […]
# Assay Buffer: 50 mM HEPES pH7.5, 0.01% Tween-20, 0.1% BSA (Cohn Fraction V; Sigma A7030) Peptide: biotin-[…](me3/2)STGGKA Antibody: Abcam Ab1220, Anti-H3K9Me2 Final concentration of components in enzyme reaction: JMJD2E 5 nM, Peptide 30 nM, […] L-Ascorbic Acid, […], DMSO 0.1% Alphascreen beads made up in the dark in assay buffer and pre-incubated for 1 hour in the dark. […] Read plate on BMG Labtech Pherastar FS
# Lysine-specific demethylase 4E (Homo sapiens), sequence (B2RXH2 1-337 limits assumed): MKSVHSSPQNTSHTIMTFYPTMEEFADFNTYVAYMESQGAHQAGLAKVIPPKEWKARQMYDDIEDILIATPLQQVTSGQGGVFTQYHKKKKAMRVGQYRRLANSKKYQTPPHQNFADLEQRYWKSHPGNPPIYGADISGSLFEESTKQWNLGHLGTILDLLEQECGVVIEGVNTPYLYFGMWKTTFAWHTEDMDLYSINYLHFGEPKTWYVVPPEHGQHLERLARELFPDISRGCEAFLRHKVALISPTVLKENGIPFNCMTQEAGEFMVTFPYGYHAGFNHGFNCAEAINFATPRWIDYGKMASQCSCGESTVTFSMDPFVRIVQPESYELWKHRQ
row,Structure (SMILES),Potency
1,Oc1ccc(CNc2cccc(F)c2)c2cccnc12,1.49 µM (active)
2,O=S(=O)(Nc1ccc(O)c2ncccc12)c1ccccc1F,0.435 µM (active)
